# Test results from PubChem BioAssay (Tox21).
# Unmarked numbers belong to inactive results. Active and inactive are the calls of the source. The call rests on the fitted dose curve; in most records, active means well fitted curve in the direction sought with a large enough effect in the repeat runs; inconclusive means weak or mixed curves; inactive means flat fitted curve, though single readings scatter.
# Assay: qHTS assay to test for compound auto fluorescence at 460 nm (blue) in HepG2 cells (AID 720687)
# Settings: autofluorescence 405/460 nm, 1 h; series mostly up to 46 µM; fluorescence, % of fluorescent control: at the top concentration
# Summary of the method: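 Blue-channel autofluorescence (Ex/Em 405/460 nm, triamterene-equivalent) was measured after 1 hr compound exposure at 37 C, 5% CO2. Cells were HepG2, plated overnight at 37 C in MEM plus 10% FBS.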
# On the % scale 0 is the no-effect control and ±100 the full control effect.
SMILES,"fluorescence, % of fluorescent control",outcome
CC(C)(C)CC(C)(C)c1cc(Cc2cc(C(C)(C)CC(C)(C)C)cc(-n3nc4ccccc4n3)c2O)c(O)c(-n2nc3ccccc3n2)c1,-0.0144%,
CCCC(=O)N1CCCN(c2nc(N)c3cc(OC)c(OC)cc3n2)CC1,-0.0355%,
COCC1=C(C(=O)OC(C)OC(=O)OC(C)C)N2C(=O)[C@@H](NC(=O)/C(=N\OC)c3csc(N)n3)[C@H]2SC1 (some centres undefined),,inactive
CN1CCC(OC(=O)C(Oc2ccc(Cl)cc2)Oc2ccc(Cl)cc2)CC1,-0.0156%,
CC(C)[C@@H](C)/C=C/[C@@H](C)[C@H]1CC[C@H]2/C(=C/C=C3\C[C@@H](O)CC[C@@H]3C)CCC[C@]12C,0.01%,
O=C1c2ccccc2C(=O)C1c1ccc(Cl)cc1,-0.0183%,
O=C(CCCN1CCC(n2c(=S)[nH]c3ccccc32)CC1)c1ccc(F)cc1,0.0157%,
CC1(C)[C@@H]2CC[C@@]1(C)[C@H](OC(=O)CSC#N)C2,0.2%,
CN1CCC(CN2c3ccccc3Sc3ccccc32)C1 (centres undefined),0.0094%,
CC(C)Cc1ccc([C@@H](C)C(=O)NS(C)(=O)=O)cc1,0.413%,
CC(C)N1CCN(c2ccc(OC[C@H]3CO[C@](Cn4cncn4)(c4ccc(Cl)cc4Cl)O3)cc2)CC1,0.0243% [at 18.6 µM],
Cc1ccc(C2(O)CCN(CCCC(=O)c3ccc(F)cc3)CC2)cc1,0.0812%,
CCN(CC)CCOCCOC(=O)C(CC)(CC)c1ccccc1,0.0585%,
CCC(=O)c1ccc2c(c1)N(CCCN1CCN(CCO)CC1)c1ccccc1S2,0.455%,
O=S(O)CNc1ccc(S(=O)(=O)c2ccc(NCS(=O)O)cc2)cc1,0.0124%,
CCCCCCCCCCCCCCCCOCCOCCOCCOCCOCCOCCOCCOCCOCCOCCOCCOCCOCCOCCOCCOCCOCCOCCOCCOCCO,-0.026%,
S=C1SCN(Cc2ccccc2)CN1Cc1ccccc1,0.0364%,
CC(C)CCCC(C)NC(C)C (centres undefined),0.0454%,
CC[C@H]1OC(=O)[C@H](C)[C@@H](O[C@H]2C[C@@](C)(OC)[C@@H](O)[C@H](C)O2)[C@H](C)[C@@H](O[C@@H]2O[C@H](C)C[C@H](N(C)C)[C@H]2O)[C@](C)(O)C[C@@H](C)[C@@H]2N[C@@H](COCCOC)O[C@@H]([C@H]2C)[C@]1(C)O,0.0314%,
C[C@H](CCCC(C)(C)O)[C@H]1CC[C@H]2[C@@H]3CC=C4C[C@@H](O)CC[C@]4(C)[C@H]3CC[C@]12C,-0.0302%,

SMILES,"fluorescence, % of fluorescent control",outcome
COc1ccc(/C=C/C(=O)OCCC(C)C)cc1,-0.193%,
O=C(NNCNNC(=O)c1ccncc1)c1ccncc1,-0.0984%,
Cc1ccccc1,,inactive
C=C1C(=C/C=C2\CCC[C@]3(C)[C@@H]([C@H](C)/C=C/[C@H](C)C(C)C)CC[C@@H]23)C[C@@H](O)C[C@@H]1O,0.356%,
CC[C@H](C)[C@H]1O[C@]2(CC[C@@H]1C)C[C@@H]1C[C@@H](C/C=C(\C)[C@@H](O[C@H]3C[C@H](OC)[C@@H](O[C@H]4C[C@H](OC)[C@@H](O)[C@H](C)O4)[C@H](C)O3)[C@@H](C)/C=C/C=C3\CO[C@@H]4[C@H](O)C(C)=C[C@@H](C(=O)O1)[C@]34O)O2,-0.0576%,
O=C(O)[C@@H](O)[C@H](O)[C@H](O)[C@@H](O)C(=O)O (tested in a mixture with another compound),-0.0736%,
CCCCC[C@H](O)/C=C/[C@H]1[C@H](O)CC(=O)[C@@H]1CCCCCCC(=O)O,-0.0253% [at 18.6 µM],
O=P(O)(O)OC[C@H](O)CO,0.103%,
Cn1c(O)c(N=NC(N)=S)c2ccccc21,-0.288%,
CCCC(=O)O[C@]1(C(=O)COC(=O)CC)[C@@H](C)C[C@H]2[C@@H]3CCC4=CC(=O)C=C[C@]4(C)[C@@]3(F)[C@@H](O)C[C@@]21C,0.0218%,
CO[C@H]1C[C@H](O[C@H]2[C@H](C)[C@@H](O[C@@H]3O[C@H](C)C[C@H](N(C)C)[C@H]3OC(C)=O)[C@@H](C)C[C@]3(CO3)C(=O)[C@H](C)[C@@H](OC(C)=O)[C@@H](C)[C@@H](C)OC(=O)[C@@H]2C)O[C@@H](C)[C@@H]1OC(C)=O,-0.0291% [at 18.6 µM],
CCN(CC)c1ccc(C(=C2C=CC(=[N+](CC)CC)C=C2)c2ccccc2)cc1,-0.0188%,
CC(=O)O[C@H]1C[C@@H]2CC[C@@H]3[C@H](CC[C@@]4(C)[C@H]3C[C@H](N3CC[N+](C)(C)CC3)[C@@H]4OC(C)=O)[C@@]2(C)C[C@@H]1N1CC[N+](C)(C)CC1,-0.0495%,
COc1cc(-c2ccc(-[n+]3nc(-c4ccccc4)nn3-c3ccc([N+](=O)[O-])cc3)c(OC)c2)ccc1-[n+]1nc(-c2ccccc2)nn1-c1ccc([N+](=O)[O-])cc1,-0.0058%,
Cn1nnnc1SCC1=C(C(=O)O)N2C(=O)[C@@H](NC(=O)[C@H](OC=O)c3ccccc3)[C@H]2SC1,0.912%,
Cn1cc(NC(=O)c2cc(NC(=O)c3cc(NC=O)cn3C)cn2C)cc1C(=O)NCCC(=N)N,0.104%,
O=P(O)(O)OC[C@H]1O[C@](O)(COP(=O)(O)O)[C@@H](O)[C@@H]1O,-0.163%,
C#C[C@]1(O)CC[C@H]2[C@@H]3CCC4=CCCC[C@@H]4[C@H]3C(=C)C[C@@]21CC,0.0946%,
CN=C1C=CC(=C(c2ccc(N(C)C)cc2)c2ccc(N(C)C)cc2)C=C1,-0.139%,
